From PubChem
In the library only some 9.3% were active in any assay of this set; here they are far more common.
Rab9 prom act: activates the Rab9 promoter. Potency, µM (series often up to 9.22 µM), inactives show at the highest dose activation, negative = inhibition, hits mostly activators. AID 485297. 320,000 compounds, 2.8% hits. Huh7 Rab9 promoter-luciferase reporter, luminescence, 24 h; further: % of control where 0% means no effect; nearly all actives have a fitted effect of over 60% in size
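Luminescence read-out: Huh7 cells stably expressing Rab9-luciferase, treated 24 h with compound at 37 °C, then lysed with luciferase reagent for 10 min at ambient before reading.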
SMN2 splice enh: enhancers of SMN2 splice variant expression | 210,000 compounds, 2.8% hits | Potency, µM (highest dose often 46.1 µM), without a hit: top-dose activity change, positive = activation, actives largely listed as activators | HEK293 SMN2-luciferase splicing reporter, luminescence, 30-36 h | AID 1458; further: % of control where 0% means no effect; nearly all actives have a fitted effect of over 55% in size
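HEK293 cells carry an SMN2 minigene-luciferase reporter in which exon 7 inclusion puts luciferase in frame. Cells were seeded at 2000 cells/well, attached for 10-12 hours, then exposed to compounds for 30-36 hours at 37C before ONE-Glo luminescence.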
ELG1 repair inh: inhibitors of ELG1-dependent DNA repair in HEK293T cells; Potency, µM (doses to about 46.1 µM), without a hit: top-dose activity change, negative = inhibition, usual class: inhibitors; 330,000 compounds, 2.3% hits; HEK293T ELG1-luciferase reporter, luminescence, 16 h; DNA damage induced by 5-fluorouridine; further: on the % scale 0 is the no-effect control and ±100 the full control effect; nearly all actives have a fitted effect of over 55% in size
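Step one: seed 2,000 cells per well. Step two: pin-transfer compound or DMSO alongside 5-fluorouridine. Step three: incubate 16 hr, 37 °C, 5% CO2. Step four: add ONE-Glo, wait 30 min, read luminescence.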
ELG1 genotoxic: inducers of genotoxicity in HEK293T ELG1-luciferase cells; HEK293T ELG1-luciferase reporter, luminescence, 16 h; Potency, µM (series often up to 46 µM), without a hit: at the highest dose activity change, positive = activation, actives largely listed as activators; 330,000 compounds, 1.3% hits; AID 504466; further: % of control where 0% means no effect; nearly all actives have a fitted effect of over 60% in size
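HEK293T cells expressing luciferase-tagged ELG1 were exposed to compound or DMSO vehicle for 16 hr at 37 °C and 5% CO2. Luciferase activity was then measured with ONE-Glo after 30 min at room temperature.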
NPC1 prom act: activators of NPC1 promoter; Potency, µM (titrated, usually from 9.22 µM), for inactives: at the highest dose activation, most hits filed as activators; AID 485313; 320,000 compounds, 2.4% hits; Huh7 NPC1 promoter luciferase reporter, 24 h; further: % of control where 0% means no effect; nearly all actives have a fitted effect of over 60% in size
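Readout is luciferase luminescence, reflecting NPC1 promoter activation in stably transfected Huh7 cells after 24 h compound exposure at 37 °C in reduced-serum medium with 10% FBS.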
FLuc counter: firefly luciferase modulation, counter-screen for miR-21 project | P08659 | Potency, µM (top dose mostly 57.5 µM), for the others: at the highest dose activity change, negative = inhibition, usual class: inhibitors | 360,000 compounds, 6.9% hits | AID 588342 | purified FLuc, Km substrates, luminescence inhibition;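 further: plate controls were vehicle for no effect and reference inhibitor for full effect; nearly all actives have a fitted effect of over 55% in size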
Target sequence (P08659 whole entry, looked up): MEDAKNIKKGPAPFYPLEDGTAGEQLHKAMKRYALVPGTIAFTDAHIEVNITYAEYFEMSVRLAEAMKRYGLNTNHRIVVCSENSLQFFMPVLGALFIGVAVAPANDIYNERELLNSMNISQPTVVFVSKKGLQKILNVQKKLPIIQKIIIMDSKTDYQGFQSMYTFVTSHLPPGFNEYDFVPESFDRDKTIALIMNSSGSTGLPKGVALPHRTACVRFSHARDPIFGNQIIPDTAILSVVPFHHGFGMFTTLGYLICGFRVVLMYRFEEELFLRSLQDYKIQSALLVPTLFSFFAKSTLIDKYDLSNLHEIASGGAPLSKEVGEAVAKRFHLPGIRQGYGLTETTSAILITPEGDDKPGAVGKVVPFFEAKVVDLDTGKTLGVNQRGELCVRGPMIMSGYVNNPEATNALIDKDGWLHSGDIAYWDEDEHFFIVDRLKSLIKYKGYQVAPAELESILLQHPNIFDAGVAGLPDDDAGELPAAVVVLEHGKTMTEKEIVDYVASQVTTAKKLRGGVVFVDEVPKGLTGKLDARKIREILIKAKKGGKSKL
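Purified P. pyralis luciferase (10nM final) with 10uM D-luciferin and 10uM ATP (Km levels) in 50mM Tris acetate pH 7.5, 10mM Mg acetate, 0.01% Tween-20, 0.05% BSA; qHTS 6-point titration, ~60 µM downward; luminescence read.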
Starred values were filed as active, the others as inactive; ? = inconclusive; / = not tested or not shown; [ ] = remark or other dose. The call rests on the fitted dose curve; in most records, active means well fitted curve in the direction sought with a large enough effect; inconclusive means small, poorly fitted or top-dose-only effect, or another doubt; inactive means no such curve, though single readings can be large; an effect the other way counts as inactive or inconclusive. Potency means the concentration at half of the fitted maximal effect.

SMILES	Rab9 prom act	SMN2 splice enh	ELG1 repair inh	ELG1 genotoxic	NPC1 prom act	FLuc counter
O=C(Oc1ccccc1C(=S)N1CCOCC1)c1cccc([N+](=O)[O-])c1	-1%	/	4%	0%	0%	0%
C/C(=N\Nc1ccc([N+](=O)[O-])cc1[N+](=O)[O-])c1ccc(-n2nncc2C(C)(C)C)cc1	-13%	-24%	10µM*	-3%	0%	-2%
CCc1cccc(C)c1NC(=O)COCc1cc(-c2ccc3c(c2)OCO3)on1	/	/	/	/	/	-19%
O=C(CSc1nc2ccc(Cl)cc2[nH]1)c1cccs1	28%	/	?	16%	12%	13µM*
COc1ccc(C2=Nc3ccccc3NC(c3cccs3)=N2)cc1	/	-1%	/	/	/	?
Cc1ccc(COc2cccc3c2CCN(Cc2ccc(F)cc2)C3=O)cc1	-10%	/	?	8%	-8%	-4%
CC(=O)N1CCN(C)CC1	/	8%	/	/	/	/
Cc1noc(-c2ccc(N3CCC(C)CC3)c([N+](=O)[O-])c2)n1	/	/	/	/	/	8.5µM*
CN1CCN(NC(=O)c2cc(S(=O)(=O)Nc3ccc(Cl)cc3)ccc2Cl)CC1	3%	/	?	-5%	1%	0%
COc1ccc(C(NC(=O)C(C)C)c2ccc3cccnc3c2O)cc1 (stereo unspecified)	-29%	/	2.3µM*	5%	-29%	1%
C/C=C\C=C/C(=O)Nc1cccc(C2=NOC3(C2)C[C@H](C(N)=O)N(C(=O)CC)C3)c1 (stereo partly specified)	3%	/	15%	0%	1%	19µM*
N#CCSc1nc2cc(C(=O)N3CCC(C(N)=O)CC3)ccc2c2nc3ccccc3n12	-3%	-8%	21µM*	-6%	-2%	-15%
CCC(=O)Nc1ccc(NC(=S)NC(=O)c2oc3ccccc3c2C)cc1	-4%	9%	9%	10%	-4%	0%
Cc1ccnc(NC(=O)CNC(=O)Cc2cccc3ccccc23)c1	-1%	/	?	15µM*	6%	24µM*
O=c1oc(-c2cccs2)nc2sc3c(c12)CCC3	-1%	?	-5%	-1%	18%	?
COc1ccc(C(=O)O/N=C(/C)c2cccs2)cc1	-2%	-3%	27%	2%	-3%	0.076µM*
COc1ccc(C(=O)O/N=C(\N)c2ccccc2)cc1	1.4µM*	/	?	1.8µM*	0.5µM*	0.21µM*
COc1ccc(/C=C2\SC(=S)N(CC(=O)OCC(=O)Nc3ccc(C)cc3Cl)C2=O)cc1	22%	/	2%	3%	4%	12µM*
Cc1ccc(CS(=O)(=O)c2ccc(C(=O)N3CCN(c4ccccn4)CC3)cc2[N+](=O)[O-])cc1	-16%	-42%	15µM*	-14%	-9%	2%
Cc1cc(C(=O)NCCC2=CCCCC2)no1	15%	8%	?	-2%	24%	-6%
CCCc1cc(=O)n2[nH]c(-c3ccco3)nc2n1	-2%	-12%	14%	1%	6%	15µM*
O=C(NCCN1C(=O)S/C(=C\c2ccc(Cl)c(Cl)c2)C1=O)C1COc2ccccc2O1 (stereo unspecified)	-5%	-10%	-12%	-5%	-10%	-1%
COc1ccc(CNS(=O)(=O)c2ccc(C(=O)N(C)C)s2)cc1	/	/	/	/	/	-6%
O=C(c1csnn1)N1CCC2(CCCN(c3ccc(-c4ccccc4)cc3)C2)CC1	/	18µM*	/	/	/	/
COc1ccc(CNC(=O)CCC2N=C3c4ccccc4N=C(SCc4cccc(F)c4)N3C2=O)cc1 (stereo unspecified)	/	/	/	/	/	5%
CCOc1ccc(-c2nn(CC(=O)NC3CCCC3)c3c2cnc2ccc(F)cc23)cc1	/	/	/	/	/	-2%
CCC(=O)Nc1ccc(N2CCN(C(=O)c3cccs3)CC2)cc1	1%	3%	0%	-4%	0%	-1%
CCC(C)c1ccc(OCC(=O)Nc2ccc(CN3CCOCC3)cc2)cc1 (stereo unspecified)	-5%	/	8%	-10%	-2%	?
